Compounds with a hit are over-represented: about 7.5% of the library has one in this group of screens.
ELG1 repair inh: inhibitors of ELG1-dependent DNA repair in HEK293T cells; 2.3% of 330,000 active; Potency, µM (highest dose often 46.1 µM), for inactives: at the top dose activity change, negative = inhibition, most hits filed as inhibitors; HEK293T ELG1-luciferase reporter, luminescence, 16 h; DNA damage induced by 5-fluorouridine; AID 504467; further: potency means the concentration at half of the fitted maximal effect; nearly all actives have a fitted effect of over 55% in size
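Overnight (16 hr) co-exposure of 2,000 cells/well to 5-fluorouridine and compound at 37 °C preceded detection. Luciferase was quantified via ONE-Glo luminescence; loss of signal denotes inhibition.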
RORg inh: blocks mouse ROR gamma transcriptional activity. Drosophila S2 Gal4-RORgamma UAS-luciferase reporter, 20 h. Potency, µM (titrated, usually from 53.6 µM), for the others: at the top dose activity change, negative = inhibition, hits mostly inhibitors. 5.4% of 310,000 active. AID 2551; further: potency means the concentration at half of the fitted maximal effect; nearly all actives have a fitted effect of over 60% in size
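Luciferase reporter read in Schneider cells carrying Gal4-RORγ (mouse) and UAS-Photinus luciferase; cells given compound 1 h before 700 uM copper sulfate induction, then incubated 20 h at ambient temperature.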
Gal4-VP16 FLuc: Gal4-VP16 reporter inhibition counter-screen; Potency, µM (highest dose often 53.6 µM), inactives show at the highest dose activity, negative = inhibition, most hits filed as inhibitors; AID 2546; Drosophila S2 Gal4-VP16 UAS-luciferase, luminescence, 20 h; 3.5% of 310,000 active;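 further: Gal4-VP16 expression switched on by copper sulfate through the metallothionein promoter; potency means the concentration at half of the fitted maximal effect; nearly all actives have a fitted effect of over 50% in size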
B2AR arrestin: beta2AR (human) beta-arrestin recruitment activity; P07550; 0.02% of 330,000 active; Potency, µM (series often up to 46.1 µM), for the others: at the top dose activation, usual class: activators; beta-arrestin recruitment to beta2AR, cell-based reporter;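 further: potency means the concentration at half of the fitted maximal effect; 0% = DMSO controls and full agonism = EC100 isoproterenol or metaproterenol; nearly all actives have a fitted effect of over 65% in size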
TSHR antagonist: blocks TSH signaling through the human TSH receptor; 0.2% of 330,000 active; activity change, negative = inhibition, % at 11.5 µM; TSHR-expressing cells, TSH-stimulated cAMP HTRF, 2 h; active compounds read low;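 active means activity change below a set negative limit, meaning inhibition stronger than a set level, cut at about -70% in these data; inconclusive means activity change between two set negative limits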
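TSHR-expressing cells, 200/well, pre-treated with compound, then stimulated with EC80 TSH (4nM final) for 2 hours at 37 deg C. cAMP measured by competitive HTRF: anti-cAMP cryptate antibody in lysis buffer plus cAMP-d2, read after 30 minutes at room temperature.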
ELG1 FLuc counter: luciferase inhibition in cell-free luciferin readout for ELG1 hits. shares compounds with ELG1 repair inh. cell-free firefly luciferase luminescence counter-screen, ViewLux. 3% of 350 active. Potency, µM (doses to about 46.1 µM), inactives show at the highest dose activity change, negative = inhibition, hits mostly inhibitors. AID 624247; further: potency means the concentration at half of the fitted maximal effect
ELG1-Luc inh: human ELG1 repair inhibition, luciferase-tagged ELG1 confirmation; Potency, µM (highest dose often 46.1 µM), for inactives: at the top dose activity change, negative = inhibition, most hits filed as inhibitors; 68% of 670 active; AID 624248; shares compounds with ELG1 repair inh; HEK293T ELG1-luciferase levels, luminescence; cells co-treated with 5-fluorouridine; further: potency means the concentration at half of the fitted maximal effect; nearly all actives have a fitted effect of over 55% in size
Target sequence (Q96QE3 whole entry, looked up): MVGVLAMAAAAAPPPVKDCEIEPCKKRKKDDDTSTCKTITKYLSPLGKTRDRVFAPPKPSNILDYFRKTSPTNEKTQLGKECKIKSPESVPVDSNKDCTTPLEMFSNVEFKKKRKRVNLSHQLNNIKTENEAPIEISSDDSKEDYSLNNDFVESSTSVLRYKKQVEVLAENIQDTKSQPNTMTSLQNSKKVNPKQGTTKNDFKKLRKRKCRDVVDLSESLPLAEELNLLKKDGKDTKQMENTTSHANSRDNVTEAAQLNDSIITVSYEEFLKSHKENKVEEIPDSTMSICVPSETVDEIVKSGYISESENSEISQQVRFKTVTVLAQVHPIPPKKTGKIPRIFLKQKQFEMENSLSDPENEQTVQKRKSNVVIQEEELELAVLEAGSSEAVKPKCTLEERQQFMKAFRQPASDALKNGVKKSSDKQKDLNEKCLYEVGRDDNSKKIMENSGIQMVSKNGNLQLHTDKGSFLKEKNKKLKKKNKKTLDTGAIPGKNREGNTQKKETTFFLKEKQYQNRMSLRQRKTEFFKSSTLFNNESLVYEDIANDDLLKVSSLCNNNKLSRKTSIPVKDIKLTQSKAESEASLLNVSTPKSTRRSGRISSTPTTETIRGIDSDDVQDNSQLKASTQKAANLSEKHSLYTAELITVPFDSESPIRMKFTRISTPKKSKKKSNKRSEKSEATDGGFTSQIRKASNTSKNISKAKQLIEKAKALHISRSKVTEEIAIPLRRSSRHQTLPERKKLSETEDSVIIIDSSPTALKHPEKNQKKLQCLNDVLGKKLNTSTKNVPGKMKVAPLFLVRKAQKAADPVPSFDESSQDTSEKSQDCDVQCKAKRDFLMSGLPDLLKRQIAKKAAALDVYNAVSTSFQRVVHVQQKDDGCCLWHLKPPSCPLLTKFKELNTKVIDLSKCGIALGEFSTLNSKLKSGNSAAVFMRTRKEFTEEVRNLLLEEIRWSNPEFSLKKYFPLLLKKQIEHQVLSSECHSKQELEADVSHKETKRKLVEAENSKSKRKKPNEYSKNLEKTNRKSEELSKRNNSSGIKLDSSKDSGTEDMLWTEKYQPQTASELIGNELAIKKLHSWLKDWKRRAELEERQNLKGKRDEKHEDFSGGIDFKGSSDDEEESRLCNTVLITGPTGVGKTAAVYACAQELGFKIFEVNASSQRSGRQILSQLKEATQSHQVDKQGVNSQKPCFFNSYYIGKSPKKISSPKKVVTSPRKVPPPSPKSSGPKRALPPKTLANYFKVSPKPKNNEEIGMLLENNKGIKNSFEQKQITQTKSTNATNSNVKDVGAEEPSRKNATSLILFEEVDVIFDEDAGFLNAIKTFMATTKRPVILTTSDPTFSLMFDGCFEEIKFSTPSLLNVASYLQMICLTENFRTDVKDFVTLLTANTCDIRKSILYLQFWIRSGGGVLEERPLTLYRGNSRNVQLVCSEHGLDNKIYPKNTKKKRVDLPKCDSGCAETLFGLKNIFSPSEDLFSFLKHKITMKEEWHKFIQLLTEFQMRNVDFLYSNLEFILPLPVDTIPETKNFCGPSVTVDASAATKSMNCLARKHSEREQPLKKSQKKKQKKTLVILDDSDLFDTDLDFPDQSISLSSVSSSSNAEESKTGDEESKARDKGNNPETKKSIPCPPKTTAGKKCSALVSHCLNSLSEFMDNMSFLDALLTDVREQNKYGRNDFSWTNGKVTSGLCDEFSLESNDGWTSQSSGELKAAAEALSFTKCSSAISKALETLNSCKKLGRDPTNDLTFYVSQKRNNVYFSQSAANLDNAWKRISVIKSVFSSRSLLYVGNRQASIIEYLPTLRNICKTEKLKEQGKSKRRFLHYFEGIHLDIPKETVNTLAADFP
ELG1-Luc MMS: inhibits ELG1-dependent repair under MMS stimulation in HEK293T cells; AID 624249; HEK293T luciferase-tagged ELG1 level, MMS stimulated; 53% of 670 active; shares compounds with ELG1 repair inh; Potency, µM (titrated, usually from 46.1 µM), inactives show top-dose activity change, negative = inhibition, actives largely listed as inhibitors; further: potency means the concentration at half of the fitted maximal effect; nearly all actives have a fitted effect of over 60% in size
ELG1 5FU viab: confirmation of ELG1 repair inhibitors: viability with 5FU; shares compounds with ELG1 repair inh; cell viability with 5-FU, ELG1-dependent repair; Potency, µM (series often up to 46.1 µM), inactives show at the top dose activity change, negative = viability loss, hits mostly cytotoxic; 670 tested, under 10 active; AID 624250;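 further: ELG1-luc HEK293T cells cotreated with 5-fluorouridine at 10 µM final; potency means the concentration at half of the fitted maximal effect; viability measured 16 h after compound addition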
ELG1 MMS viab: confirmation of ELG1 repair inhibitors: viability with MMS | shares compounds with ELG1 repair inh | Cell viability with MMS, ELG1-dependent DNA repair | Potency, µM (highest dose often 46.1 µM), for the others: at the top dose activity change, negative = viability loss, hits mostly cytotoxic | 33% of 670 active | AID 624251;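 further: ELG1-luc HEK293T cells co-treated with 10 µM MMS; potency means the concentration at half of the fitted maximal effect; viability read 16 h after compound addition; nearly all actives have a fitted effect of over 60% in size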
ELG1 unstim viab: unstimulated viability counter-screen for ELG1 repair hits. shares compounds with ELG1 repair inh. cell viability counter-screen, unstimulated, luminescence. Potency, µM (top dose mostly 45.9 µM), inactives show at the top dose activity change, negative = loss of viability, most hits filed as cytotoxic. 8% of 900 active;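 further: potency means the concentration at half of the fitted maximal effect; compound exposure lasted 16 hours before reading; nearly all actives have a fitted effect of over 55% in size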
FLuc biochem: counter-screen for ELG1 repair inhibitors: firefly luciferase inhibition; shares compounds with ELG1 repair inh; purified firefly luciferase, luminescence counter-screen; Potency, µM (top dose mostly 57.5 µM), inactives show at the top dose activity, negative = inhibition, usual class: inhibitors; 10% of 350 active; AID 624253; further: potency means the concentration at half of the fitted maximal effect
* hit, by the source's call; ? = inconclusive; . = not tested or not shown. Unless noted, the call rests on the fitted dose curve; in most records, active means well fitted curve in the direction sought with a large enough effect; inconclusive means small, poorly fitted or top-dose-only effect, or another doubt; inactive means no such curve, though single readings can be large; an effect the other way counts as inactive or inconclusive. Unless noted, on the % scale 0 is the no-effect control and ±100 the full control effect.

SMILES	ELG1 repair inh	RORg inh	Gal4-VP16 FLuc	B2AR arrestin	TSHR antagonist	ELG1-Luc inh	ELG1-Luc MMS	ELG1 5FU viab	ELG1 MMS viab	ELG1 unstim viab	others
C=CCn1c(SCC(=O)N2CC(=O)Nc3ccccc32)nc2scc(-c3ccccc3)c2c1=O	1.64µM*	21.4%	-1.3%	0.4%	-9.8	22.3µM*	-7.0%	7.2%	-7.1%	?
O=C(Nc1ccc(N2CCOCC2)cc1)c1cccc(S(=O)(=O)N2CCCCCC2)c1	3.26µM*	-28.5%	2.0%	-0.2%	13.0	?	7.91µM*	-0.6%	7.91µM*	?
CCc1c(C)nc2ccc(Br)cc2c1SCCC#N	4.11µM*	14.2%	-8.6%	0.0%	-14.7	7.05µM*	15.8µM*	14.9%	?	-12.1%
Cc1cccc(NC(=S)NNC(=O)c2csc3c2CCCC3)c1	?	?	-10.4%	0.2%	-0.6	.	.	.	.	.
Cn1ncc(Br)c1C(=O)N/N=C/c1cccc(OC2CSC2)c1	4.11µM*	-6.5%	-15.8%	-0.4%	-7.5	-7.3%	5.9%	-6.3%	?	-10.5%
COc1ccc(-c2nc3cnc(OC)nc3n(-c3ccc(OC)cc3)c2=O)cc1	.	-2.3%	0.6%	.	.	.	.	.	.	.
N/C(=N\OC(=O)CN1C(=O)c2ccccc2C1=O)c1ccc(Br)cc1	8.3%	7.7%	-7.6%	-0.7%	10.9	.	.	.	.	.
Cc1nn(C)cc1C1Nc2ccccc2C(=O)N1O (stereo not given)	17.3%	?	2.2%	0.0%	8.8	.	.	.	.	.
C/C(Cl)=C\Cn1c(NCCc2ccccc2)nc2c1c(=O)n(C)c(=O)n2C	5.17µM*	7.08µM*	3.55µM*	0.1%	-45.5	12.6µM*	5µM*	-1.1%	?	?	ELG1 FLuc counter=-9.5%;FLuc biochem=-0.6%
CC(C)Oc1ccc(S(=O)(=O)N2CCCCC2)cc1NC(=O)C1CSC2(C)CCC(=O)N12 (stereo not given)	?	.	.	0.1%	-2.0	.	.	.	.	.
CC(C)(C)OC(=O)NCCCCCNC(=O)c1nc[nH]c1C(=O)NCC(=O)OCc1ccccc1	2.59µM*	.	.	0.1%	-10.8	7.91µM*	11.2µM*	-17.6%	22.3µM*	17.7µM*
Cc1ccccc1OCc1nnc(SCC(=O)Nc2ccc3nc(SCC(=O)NC(C)(C)C)sc3c2)n1C	?	42.7%	-13.0%	-0.3%	-5.5	.	.	.	.	.

Assay outcomes (PubChem)
